# Source: PMC5540273 (PLoS ONE, 2017)
# Where two headings read alike, the source gives them in different places.
# Assays:
# [1] = tested on: CLK2; conditions: concentration: 1 μM, replicates: in singlicate; n = 1
# [2] = tested on: CLK3; conditions: concentration: 1 μM, replicates: in singlicate; n = 1
# [3] = tested on: CLK4; conditions: concentration: 1 μM, replicates: in singlicate; n = 1
# [4] = tested on: CSF1R-autoinhibited; conditions: concentration: 1 μM, replicates: in singlicate; n = 1
# [5] = tested on: CSF1R; conditions: concentration: 1 μM, replicates: in singlicate; n = 1
# [6] = tested on: CSK; conditions: concentration: 1 μM, replicates: in singlicate; n = 1
# [7] = tested on: CSNK1A1L; conditions: concentration: 1 μM, replicates: in singlicate; n = 1
# [8] = tested on: CSNK1A1; conditions: concentration: 1 μM, replicates: in singlicate; n = 1
# [9] = tested on: CSNK1D; conditions: concentration: 1 μM, replicates: in singlicate; n = 1
# [10] = tested on: CSNK1E; conditions: concentration: 1 μM, replicates: in singlicate; n = 1
# [11] = tested on: CSNK1G1; conditions: concentration: 1 μM, replicates: in singlicate; n = 1
# [12] = tested on: CSNK1G2; conditions: concentration: 1 μM, replicates: in singlicate; n = 1
# [13] = tested on: CSNK1G3; conditions: concentration: 1 μM, replicates: in singlicate; n = 1
# [14] = tested on: CSNK2A1; conditions: n = 1
# [15] = tested on: CSNK2A2; conditions: n = 1
# [16] = tested on: T1, CTK; conditions: concentration: 1 μM, replicates: in singlicate; n = 1
# T1 construct: gene MATK
# [17] = tested on: DAPK1; conditions: concentration: 1 μM, replicates: in singlicate; n = 1
# [18] = tested on: DAPK2; conditions: concentration: 1 μM, replicates: in singlicate; n = 1
# [19] = tested on: DAPK3; conditions: concentration: 1 μM, replicates: in singlicate; n = 1
# [20] = tested on: T2, DCAMKL1; conditions: concentration: 1 μM, replicates: in singlicate; n = 1
# T2 construct: gene DCLK1
# [21] = concentration: 1 μM, replicates: in singlicate
# 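Note: KINOMEscan kinase panel screen.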
compound,measurement,setting,value
CNc1nccc(-c2ccc3c(N)n[nH]c3c2)n1 [GSK2206003],%Inh,[1],84%
same,%Inh,[2],48%
same,%Inh,[3],95.5%
same,%Inh,[4],11%
same,%Inh,[5],6%
same,%Inh,[6],0%
same,%Inh,[7],6%
same,%Inh,[8],0%
same,%Inh,[9],20%
same,%Inh,[10],28%
same,%Inh,[11],14%
same,%Inh,[12],0%
same,%Inh,[13],33%
same,%Inh,[14]; [21],43%
same,%Inh,[15]; [21],62%
same,%Inh,[16],0%
same,%Inh,[17],29%
same,%Inh,[18],31%
same,%Inh,[19],39%
same,%Inh,[20],0%
Cc1nn2c(=O)cc(N3CCO[C@H](C)C3)nc2n1Cc1cccc(Cl)c1Cl [GSK2373693],%Inh,[1],31%
same,%Inh,[2],4%
same,%Inh,[3],59%
same,%Inh,[4],0%
same,%Inh,[5],6%
same,%Inh,[6],56%
same,%Inh,[7],0%
same,%Inh,[8],16%
same,%Inh,[9],69%
same,%Inh,[10],25%
same,%Inh,[11],10%
same,%Inh,[12],0%
same,%Inh,[13],26%
same,%Inh,[14]; [21],50%
same,%Inh,[15]; [21],63%
same,%Inh,[16],0%
same,%Inh,[17],37%
same,%Inh,[18],54%
same,%Inh,[19],94.7%
same,%Inh,[20],0%
Cl.Cl.NC(CNC(=O)c1cc(Br)c(-c2ccnc3[nH]ccc23)s1)c1ccccc1 (stereo not drawn) [GSK1322949],%Inh,[1],88%
same,%Inh,[2],73%
same,%Inh,[3],91.5%
same,%Inh,[4],7%
same,%Inh,[5],29%
same,%Inh,[6],0%
same,%Inh,[7],47%
same,%Inh,[8],87%
same,%Inh,[9],89%
same,%Inh,[10],90.8%
same,%Inh,[11],30%
same,%Inh,[12],59%
same,%Inh,[13],60%
same,%Inh,[14]; [21],90%
same,%Inh,[15]; [21],84%
same,%Inh,[16],0%
same,%Inh,[17],41%
same,%Inh,[18],31%
same,%Inh,[19],54%
same,%Inh,[20],37%
CCNc1nccc(-c2c(-c3ccc(F)cc3)ncn2C2CCN(C)CC2)n1,%Inh,[1],45%
same,%Inh,[2],0%
same,%Inh,[3],13%
same,%Inh,[4],0%
same,%Inh,[5],0%
same,%Inh,[6],25%
same,%Inh,[7],56%
same,%Inh,[8],93%
same,%Inh,[9],98.6%
same,%Inh,[10],99.9%
same,%Inh,[11],7%
same,%Inh,[12],1%
same,%Inh,[13],0%
same,%Inh,[14]; [21],44%
same,%Inh,[15]; [21],17%
same,%Inh,[16],100%
same,%Inh,[17],24%
same,%Inh,[18],15%
same,%Inh,[19],10%
same,%Inh,[20],13%
COc1cccc2c(-c3ccncc3)c(-c3ccc(F)cc3)nn12 [GW468513],%Inh,[1],0%
same,%Inh,[2],6%
same,%Inh,[3],17%
same,%Inh,[4],24%
same,%Inh,[5],0%
same,%Inh,[6],0%
same,%Inh,[7],50%
same,%Inh,[8],93.6%
same,%Inh,[9],90.7%
same,%Inh,[10],99.8%
same,%Inh,[11],10%
same,%Inh,[12],14%
same,%Inh,[13],31%
same,%Inh,[14]; [21],11%
same,%Inh,[15]; [21],12%
same,%Inh,[16],8%
same,%Inh,[17],0%
same,%Inh,[18],0%
same,%Inh,[19],21%
same,%Inh,[20],0%
Cc1ccc(NC(=O)c2cccc(N3CCCCC3)c2)cc1-c1ccc(C(=O)NCC2CC2)cc1 [GSK1917008],%Inh,[1],1%
same,%Inh,[2],0%
same,%Inh,[3],32%
same,%Inh,[4],0%
same,%Inh,[5],45%
same,%Inh,[6],0%
same,%Inh,[7],18%
same,%Inh,[8],20%
same,%Inh,[9],27%
same,%Inh,[10],21%
same,%Inh,[11],8%
same,%Inh,[12],0%
same,%Inh,[13],24%
same,%Inh,[14]; [21],29%
same,%Inh,[15]; [21],10%
same,%Inh,[16],17%
same,%Inh,[17],0%
same,%Inh,[18],0%
same,%Inh,[19],29%
same,%Inh,[20],16%
Cn1cc(-c2ccc3c(c2)CCN3C(=O)Cc2cc(F)cc(C(F)(F)F)c2)c2c(N)ncnc21 [GSK2635225],%Inh,[1],19%
same,%Inh,[2],100%
same,%Inh,[3],18%
same,%Inh,[4],45%
same,%Inh,[5],95.3%
same,%Inh,[6],0%
same,%Inh,[7],1%
same,%Inh,[8],3%
same,%Inh,[9],22%
same,%Inh,[10],100%
same,%Inh,[11],22%
same,%Inh,[12],12%
same,%Inh,[13],15%
same,%Inh,[14]; [21],2%
same,%Inh,[15]; [21],0%
same,%Inh,[16],0%
same,%Inh,[17],21%
same,%Inh,[18],6%
same,%Inh,[19],19%
same,%Inh,[20],3%
COc1cc(Nc2nccc(N3CCC(NS(=O)(=O)c4ccc(NC(C)=O)cc4)CC3)n2)cc(OC)c1OC [GSK1379825],%Inh,[1],0%
same,%Inh,[2],23%
same,%Inh,[3],39%
same,%Inh,[4],7%
same,%Inh,[5],19%
same,%Inh,[6],0%
same,%Inh,[7],3%
same,%Inh,[8],8%
same,%Inh,[9],0%
same,%Inh,[10],21%
same,%Inh,[11],0%
same,%Inh,[12],0%
same,%Inh,[13],0%
same,%Inh,[14]; [21],8%
same,%Inh,[15]; [21],2%
same,%Inh,[16],0%
same,%Inh,[17],0%
same,%Inh,[18],0%
same,%Inh,[19],8%
same,%Inh,[20],0%
Cn1cc(-c2cnc(N)c3c(-c4ccc5c(c4)CCN5C(=O)Cc4ccccc4)csc23)cn1 [GSK2593074],%Inh,[1],19%
same,%Inh,[2],0%
same,%Inh,[3],0%
same,%Inh,[4],39%
same,%Inh,[5],99.9%
same,%Inh,[6],20%
same,%Inh,[7],0%
same,%Inh,[8],21%
same,%Inh,[9],0%
same,%Inh,[10],1%
same,%Inh,[11],21%
same,%Inh,[12],7%
same,%Inh,[13],22%
same,%Inh,[14]; 1 µM,0%
same,%Inh,[15]; 1 µM,1%
same,%Inh,[16],62%
same,%Inh,[17],38%
same,%Inh,[18],21%
same,%Inh,[19],7%
same,%Inh,[20],0%
